Only a selection was taken, and hits are over-represented in it overall.
C diff growth: C. difficile growth inhibitors, primary screen, HTS | growth activity, negative = inhibition, % at 16 µg/mL (by protocol) | 86,000 tested, 0.25% active | Clostridium difficile clinical isolate growth, OD600, 24 h; stronger effect = lower value | AID 1259249, 2017;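 active = mean growth activity at or below -80% and every replicate also at or below -80%; inconclusive = mean at or below -80% but some replicate above -80%; inactive = mean growth activity above -80%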
T cruzi growth-1: T. cruzi intracellular proliferation inhibitors, primary screen, cell-based, beta-gal Tulahuen parasites, NIH3T3 host, luminescence; inhibition, % at 8.34 µM; 77,000 tested, 5.9% active; T. cruzi beta-gal in NIH3T3, GalScreen luminescence, 90 h;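 active = mean inhibition above about 93%, with at least 55% of replicates each passing it, limit read from the data, passing the limit was not always enough; inconclusive = only one of those two conditions holds; inactive = neither condition holds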
T cruzi growth-2: T. cruzi intracellular proliferation inhibitors, confirmation, cell-based, NIH3T3 host, beta-gal parasite, luminescence, cherry-pick. shares compounds with T cruzi growth-1. T. cruzi beta-gal in NIH3T3, GalScreen luminescence, 90 h. inhibition, % at 8.35 µM. 5,600 tested, 72% active;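 active = mean replicate inhibition above about 95% and at least 55% of replicates individually reaching it, limit read from the data; inconclusive = only one of the two criteria is met; inactive = neither criterion is met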
T cruzi growth-3: inhibitors of intracellular T. cruzi replication, confirmation, NIH3T3 host cells, beta-gal parasites, cherry-pick, set 2; inhibition, % at 2.09 µM; 5,600 tested, 21% active; AID 651740, 2012; shares compounds with T cruzi growth-1; T. cruzi beta-gal in NIH3T3, GalScreen luminescence, 90 h;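 active = mean inhibition above about 95%, with at least 55% of replicates also reaching it, limit read from the data; inconclusive = meets just one of the two conditions; inactive = meets neither condition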
NIH3T3 tox: cytotoxicity in mouse NIH/3T3 fibroblasts, confirmation, cytotoxicity control for T. cruzi proliferation inhibitor project, cell-based, cherry-pick, single point. shares compounds with T cruzi growth-1. NIH/3T3 viability, CellTiter-Glo ATP luminescence, 90 h. cytotoxicity (signal decrease), % at 8.35 µM. 5,600 tested, 14% active. AID 651742, 2012;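 active = mean signal decrease across replicates above about 35% based on untreated-well scatter, with enough replicates individually passing, limit read from the data; inconclusive = no rule stated though some were filed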
3T3 cytotox 2: NIH/3T3 fibroblast cytotoxicity, confirmation, cytotoxicity control, cell-based, cherry-pick, single point, set 2. shares compounds with T cruzi growth-1. NIH/3T3 viability, CellTiter-Glo ATP luminescence, 90 h. inhibition, % at 24.9 µM. 5,600 tested, 56% active. AID 651744, 2012;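 active = mean loss of cell viability signal at or above a set limit, and enough replicates individually reaching it; inconclusive = meets only the mean limit or only the replicate share; inactive = meets neither condition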
Of the large screens only hits and unclear results are named; the others gave an inactive call (follow-up assays come after a bar, where shown).

COc1ccc2c3c(n(C)c2c1)[C@@H](CO)N(Cc1ccccc1F)CC31CCN(C(=O)C2CCCC2)CC1	none (no result: T cruzi growth-1)
Cc1noc(C)c1S(=O)(=O)Nc1ccc2c(c1)C(=O)N([C@H](C)CO)C[C@H](C)[C@H](CN(C)C(=O)NC1CCCCC1)OCCCC[C@@H](C)O2	none
C[C@@H]1CCCCO[C@@H](CN(C)CC2CCCCC2)[C@@H](C)CN([C@@H](C)CO)C(=O)c2cc(NC(=O)Nc3ccc4c(c3)OCO4)ccc2O1	none
COc1ccccc1C#Cc1ccc([C@H]2[C@@H](CO)N3CCCCN(C(=O)C4CCC4)C[C@H]23)cc1	none
O=C(c1cccc(F)c1)N1C[C@@H]2[C@H](c3ccccc31)[C@H](CO)N2C(=O)C1CCCC1	none
O=C(C[C@@H]1C[C@H]2c3cc(NS(=O)(=O)c4ccc(F)cc4)ccc3O[C@H]2[C@H](CO)O1)NCc1ccc(Oc2ccccc2)cc1	none (no result: C diff growth)
C[C@@H]1CN([C@@H](C)CO)S(=O)(=O)c2ccc(-c3ccncc3)cc2O[C@H]1CN(C)C(=O)c1ccc2c(c1)OCO2	T cruzi growth-1 106 | T cruzi growth-2 99 | T cruzi growth-3 inactive | NIH3T3 tox inactive | 3T3 cytotox 2 inactive
CNC[C@@H]1OCCCC[C@@H](C)Oc2ccc(NC(=O)NC3CCCCC3)cc2C(=O)N([C@H](C)CO)C[C@H]1C	none
CN1C(=O)c2cc(NS(=O)(=O)c3ccc(F)cc3)ccc2OC[C@@H]2O[C@H](CC(=O)O)CC[C@H]21	T cruzi growth-1 103 | T cruzi growth-2 inactive | T cruzi growth-3 inactive | NIH3T3 tox inactive | 3T3 cytotox 2 inactive
CN1C(=O)c2cc(NS(=O)(=O)c3cccc(F)c3)ccc2OC[C@@H]2O[C@H](CC(=O)NCCN3CCCCC3)CC[C@@H]21	T cruzi growth-1 97 (no result: C diff growth) | T cruzi growth-2 inactive | T cruzi growth-3 inactive | NIH3T3 tox inactive | 3T3 cytotox 2 inactive
COc1ccc(S(=O)(=O)Nc2ccc3c(c2)CC(=O)N([C@@H](C)CO)C[C@@H](C)[C@@H](CN(C)Cc2ccccc2)O3)cc1	none
CO[C@@H]1CN(C)C(=O)c2cc(NC(=O)C3CCC3)ccc2OC[C@H](C)N(Cc2ccc(F)cc2)C[C@H]1C	none (no result: C diff growth)
C[C@@H]1CN([C@@H](C)CO)C(=O)Cc2cc(NC(=O)Cc3ccccc3)ccc2O[C@H]1CN(C)Cc1ccc2c(c1)OCO2	none
O=C(Cc1cccnc1)N[C@H]1CC[C@H](CCn2cc(-c3ccccc3F)nn2)O[C@@H]1CO	none
C[C@@H]1CCCCO[C@@H](CN(C)Cc2ccccc2)[C@@H](C)CN([C@H](C)CO)C(=O)c2cc(NC(=O)Nc3cccc4ccccc34)ccc2O1	none (no result: T cruzi growth-1)
O=C(C[C@@H]1CC[C@@H]2[C@H](COC[C@H](O)CN2C(=O)Nc2ccc(Cl)c(Cl)c2)O1)NCc1ccccc1	none (no result: C diff growth)
C[C@H]1CN([C@@H](C)CO)C(=O)Cc2cc(NC(=O)Cc3ccccc3)ccc2O[C@H]1CN(C)Cc1ccc(-c2ccccc2)cc1	none
C[C@@H]1CN([C@@H](C)CO)C(=O)c2cc(-c3cccc(F)c3)cnc2O[C@H]1CN(C)S(=O)(=O)c1cccc(F)c1	none (no result: C diff growth)
CN1[C@H](C(=O)Nc2ccccc2)[C@@H](CO)[C@@H]2Cn3c(ccc(-c4ccccc4)c3=O)[C@@H]21	T cruzi growth-1 100 | T cruzi growth-2 inactive | T cruzi growth-3 inactive | NIH3T3 tox inactive | 3T3 cytotox 2 inconclusive
CCCC#Cc1ccc2c(c1)O[C@H](CN(C)C(=O)C1CCCCC1)[C@@H](C)CN([C@@H](C)CO)S2(=O)=O	T cruzi growth-1 94.7 | T cruzi growth-2 inactive | T cruzi growth-3 99.9 | NIH3T3 tox inactive | 3T3 cytotox 2 104.2
CS(=O)(=O)N1[C@@H]2c3ccc(C4=CCCCC4)c(=O)n3C[C@H]1[C@H](CO)[C@H]2C(=O)N1CCOCC1	none
C[C@H](CO)N1C[C@H](C)[C@H](CN(C)C)Oc2ccc(NC(=O)Nc3ccccc3)cc2CC1=O	none
Cc1noc(C)c1S(=O)(=O)Nc1ccc2c(c1)CC(=O)N([C@H](C)CO)C[C@@H](C)[C@@H](CN(C)Cc1ccc(Oc3ccccc3)cc1)O2	none
Cc1noc(C)c1NC(=O)Nc1ccc2c(c1)C(=O)N(C)[C@@H]1CC[C@H](CC(=O)N[C@H]3CCN(Cc4ccccc4)C3)O[C@H]1CO2	T cruzi growth-1 104 | T cruzi growth-2 inconclusive | T cruzi growth-3 inactive | NIH3T3 tox inactive | 3T3 cytotox 2 inactive
O=C(C1CCOCC1)N1CC[C@@H]2[C@H](CO)Nc3ccc(-c4ccc(F)cc4)cc3[C@@H]21	T cruzi growth-1 inconclusive | T cruzi growth-2 110 | T cruzi growth-3 inactive | NIH3T3 tox inactive | 3T3 cytotox 2 inactive
CCCC#Cc1ccc2c(c1)O[C@@H](CN(C)C(=O)C1CCC1)[C@@H](C)CN([C@@H](C)CO)S2(=O)=O	T cruzi growth-1 104.9 | T cruzi growth-2 110.0 | T cruzi growth-3 inactive | NIH3T3 tox inactive | 3T3 cytotox 2 inactive
C[C@@H]1CN([C@H](C)CO)C(=O)c2cc(NC(=O)Nc3ccccc3)ccc2O[C@@H](C)CCCCO[C@@H]1CN(C)Cc1ccc2c(c1)OCO2	T cruzi growth-1 inconclusive | T cruzi growth-2 inactive | T cruzi growth-3 inactive | NIH3T3 tox 94 | 3T3 cytotox 2 103
Fc1cccc(-c2ccc(C3[C@H]4CNC[C@@H]3N4Cc3cccnc3)cc2)c1 (stereo not given in full)	none (no result: T cruzi growth-1)
CC(C)C#Cc1ccc2c(c1)O[C@@H](CN(C)Cc1ccccc1)[C@H](C)CN([C@H](C)CO)S2(=O)=O	none
COc1ccc(C#Cc2ccc3c(c2)O[C@@H](CN(C)C(=O)c2ccccn2)[C@H](C)CN([C@@H](C)CO)S3(=O)=O)cc1	none (no result: T cruzi growth-1)
O=C(Nc1ccc(C(F)(F)F)cc1)N1[C@@H]2CNC[C@H]1C2c1ccc(-c2cccnc2)cc1 (stereo not given in full)	none (no result: T cruzi growth-1)
Cc1noc(C)c1NC(=O)N(C)C[C@H]1Oc2ccc(N(C)C)cc2C(=O)N([C@H](C)CO)C[C@@H]1C	none
Cc1noc(C)c1S(=O)(=O)Nc1ccc2c(c1)C(=O)N([C@H](C)CO)C[C@H](C)[C@H](CN(C)Cc1ccc(C(=O)Nc3ccccc3N)cc1)O2	none (no result: T cruzi growth-1)
O=C(C[C@@H]1C[C@@H]2c3cc(NS(=O)(=O)c4ccc(F)cc4)ccc3O[C@@H]2[C@H](CO)O1)NCc1ccccc1	none (no result: C diff growth)
C[C@@H]1CN([C@@H](C)CO)C(=O)c2cccc(NC(=O)c3cnccn3)c2O[C@@H]1CN(C)Cc1ccc2c(c1)OCO2	T cruzi growth-1 96.8 | T cruzi growth-2 inactive | T cruzi growth-3 inactive | NIH3T3 tox inactive | 3T3 cytotox 2 50.5

Screens deposited in PubChem BioAssay by Broad Institute.
